High-throughput results from PubChem BioAssay.
Most compounds without a hit are left out; they make up all but 9% or so of the library.
HPGD block: HPGD (human) dehydrogenase inhibition. P15428. purified HPGD, NADH fluorescence kinetic, PGE2 substrate. Potency, µM, inactives show at the top dose activity change, negative = inhibition, most hits filed as inhibitors. 4.3% of 150,000 active; also: potency is read from the fitted curve at half-maximal effect
Target sequence (P15428 whole entry, looked up): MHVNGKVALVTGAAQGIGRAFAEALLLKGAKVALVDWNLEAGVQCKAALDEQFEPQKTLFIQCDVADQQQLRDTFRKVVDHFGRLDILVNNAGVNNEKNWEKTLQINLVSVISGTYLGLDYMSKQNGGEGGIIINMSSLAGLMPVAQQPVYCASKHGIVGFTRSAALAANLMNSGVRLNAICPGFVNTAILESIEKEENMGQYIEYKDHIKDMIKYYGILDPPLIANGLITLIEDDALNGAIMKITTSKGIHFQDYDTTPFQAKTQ
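NADH formation kinetics: reaction with 30 uM PGE2 and 1 mM NAD+ (final), 20 nM enzyme, Tris-HCl pH 8 with Tween 20, after 15 min compound preincubation at room temperature. Fluorescence change, last versus first of five reads.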
IMPase inh: IMPase inhibition in cells | CHO-M1 cells, IP1 accumulation, HTRF TR-FRET ratio | 120,000 tested, under 10 active | P97697 | inhibition (IP1 accumulation), % at 46.1 µM; active = well fitted curve in the direction sought with a large enough effect in the signal ratio, not every such curve was filed as active; inconclusive = small, poorly fitted or top-dose-only effect, or a change in a side signal; inactive = no such curve, though single readings can be large or run the other way; the % refers to the signal ratio;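 also: cells stimulated with carbachol in lithium chloride buffer; plate controls were DMSO basal wells for no effect and reference inhibitor wells for full effect; higher means more IMPase inhibition seen as more IP1 and lower FRET ratio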
Target sequence (P97697 whole entry, looked up): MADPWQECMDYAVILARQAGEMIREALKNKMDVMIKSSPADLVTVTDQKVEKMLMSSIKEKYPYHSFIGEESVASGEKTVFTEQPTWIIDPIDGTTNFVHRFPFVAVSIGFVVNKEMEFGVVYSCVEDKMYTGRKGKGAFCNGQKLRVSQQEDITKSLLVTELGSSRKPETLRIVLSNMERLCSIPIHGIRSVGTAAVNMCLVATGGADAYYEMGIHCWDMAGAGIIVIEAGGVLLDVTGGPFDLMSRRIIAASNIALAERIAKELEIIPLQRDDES
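Measured: the HTRF emission ratio (665/620 nm) plus the 620 nm donor channel, each fitted to the Hill equation to give AC50. Cells were CHO-M1 given compounds up to 46 uM and a 30 min carbachol stimulation at 37C.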
ALDH1A1 inh: blocks purified human ALDH1A1 activity; Purified ALDH1A1, NADH fluorescence, propionaldehyde substrate; Potency, µM (series often up to 75.3 µM), inactives show top-dose activity, negative = inhibition, most hits filed as inhibitors; P00352; 7.3% of 220,000 active;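 also: potency is read from the fitted curve at half-maximal effect; plate controls were no enzyme wells and a reference inhibitor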
* = called active by the depositor; ? = inconclusive; · = no result given; [ ] = dose if it differs, or a comment. Unless noted, calls follow the shape of the dose curve; as a rule, active = well fitted inhibition curve with a large enough effect (not every such curve was filed as active); inconclusive = small, poorly fitted or top-dose-only effect, or another doubt; inactive = no such curve, though single readings can be large or run the other way. Unless noted, % is scaled to controls: 0 for no effect and ±100 for the full control effect.

SMILES	HPGD block	IMPase inh	ALDH1A1 inh
COc1cc(C2CC(=O)Oc3cc(C)cc(C)c32)cc(OC)c1OC (centres undefined)	-12.8%	·	5.1%
Cc1nn(C)cc1CNC(=O)Nc1cccc(Cl)c1	-17.4%	0.9	-1.6%
CC(C)C[C@@H](CC(=O)N[C@@H](CCC(=O)O)CC(=O)O)NC(=O)[C@@H]1CNCC[C@H]1NC(=O)C[C@H](CCCN)NC(=O)C[C@H](CO)NC(=O)[C@@H]1CNCC[C@H]1N	-7.6%	·	?
O=C(O)[C@@H]1[C@@H](C(=O)Nc2ccccc2)[C@@H]2C=C[C@@H]1O2	-12.5%	·	-1.7%[13.5 µM]
CC1Cc2ccccc2N1C(=O)CNc1cccc(S(=O)(=O)N2CCCC2)c1 (centres undefined)	·	·	20µM*
Cn1ccnc1SCC(=O)Nc1ccc2nc(SCC(=O)NC3CC3)sc2c1	14.1µM*	5.1	3.55µM*
CCN(CC)S(=O)(=O)c1ccc(S(=O)(=O)N(Cc2ccccn2)Cc2ccco2)cc1	-10.0%	9.1	1.78µM*
COc1cccc(CN(Cc2ccco2)C(c2ccc(F)cc2)c2nnnn2C(C)(C)C)c1 (centres undefined)	-21.3%	8.1	?
C=CCc1cc(C=O)cc(OCC)c1O	·	·	-7.1%
CCCCC(=O)N/N=C/c1ccc(N2CCOCC2)c([N+](=O)[O-])c1	3.2%	·	11.2µM*
O=C(c1ccc(Cl)nc1)N1CCc2ccccc2C1	7.94µM*	-10.7	-1.2%
Cc1ccc(S(=O)(=O)O[C@H]2CC(C(C)(C)C)CC[C@@H]2c2ccccc2)cc1 (some centres undefined)	-8.7%	·	0.2%[13.5 µM]
Oc1cc(O)c2c(c1)O[C@H](c1ccc(O)c(O)c1)[C@@H](O)[C@@H]2c1c(O)cc(O)c2c1O[C@@H](c1ccc(O)c(O)c1)[C@H](O)C2	0.2%	·	1.8%[13.5 µM]
O=C1N=c2ccccc2=C1c1sc(=S)n(-c2ccc(O)cc2)c1O	·	·	-1.1%
COC(=O)c1c(N2C(=O)[C@H]3[C@@H](C2=O)[C@]2(C(=O)Nc4c(C)cccc42)N2CCC[C@@H]32)sc(C)c1C	-17.0%	·	19.8%
CC(C)(C)c1cnnn1-c1cccc([N+](=O)[O-])c1	·	·	3.6%
COc1ccccc1CC(=O)NNS(=O)(=O)c1ccc([N+](=O)[O-])cc1	·	·	0.7%
CCn1c(CNC(=O)Cc2ccc(OC)cc2)nnc1SCC(=O)Nc1ccc(C(=O)O)cc1	·	·	-2.9%
O=C/C(=C\Nc1ccc(S(=O)(=O)CCO)cc1)c1nc2cc(Cl)ccc2o1	·	·	-10.5%
CC/C(=N\NC(=S)Nc1cc(C)ccc1C)c1ccc(OC(F)F)cc1	-9.0%	·	?
CCCNC(=O)c1ccc(CN2CCc3ccccc3C2)cc1	-28.5%	·	-2.6%
Cc1ccc(C(=O)COC(=O)CNC(=O)c2ccco2)cc1	-4.0%	5.7	8.5%
Cc1c([N+](=O)[O-])cc(C(=O)Oc2cccc(C(=S)N3CCOCC3)c2)cc1[N+](=O)[O-]	·	·	-7.9%
CC(Cl)C(=O)NNc1cccc(Cl)n1 (centres undefined)	-13.2%	-4.1	20µM*
O=C(COC(=O)/C=C/c1cccs1)Nc1nc(-c2ccccc2)cs1	-9.5%	·	22.4µM*
SMILES	HPGD block	IMPase inh	ALDH1A1 inh
C/C(=N\Nc1ccc(F)cc1)c1ccncc1	-25.1%	·	20µM*
CCC(C)NC(=O)C(=O)NCc1ccccn1 (centres undefined)	·	·	8.8%
Cc1ccc(NS(=O)(=O)c2cc(C(N)=O)ccc2C)cc1	-6.2%	-0.7	-3.2%
COc1cccc(NC2=CC(=O)CC(C)(C)C2)c1	-16.9%	11.9	7.4%
CSc1nc2sc3c(c2c2nncn12)CCC3	-11.6%	·	7.94µM*
COC(=O)c1cnc2ccccc2n1	-12.1%	?	0.7%
COc1ccccc1Nc1nc(-c2cccs2)cs1	-28.8%	6.8	3.98µM*
CCN(c1ccccc1)S(=O)(=O)c1ccc(Cl)c(NC(=O)CSc2nnc(C)s2)c1	·	·	-11.1%
Cc1cc(C(=O)OCC(=O)N2CC(C)CC(C)C2)c(C)o1 (centres undefined)	-8.4%	1.2	14.1µM*
C=CCCOc1ccccc1C(N)=O	·	·	3.4%
Cc1ccc(C)c(NC(=O)CS(=O)(=O)c2cn(C)c3ccccc23)c1	-11.9%	4.5	19.7%
CC(C(=O)Nc1nc2ccccc2[nH]1)N1C(=O)C2CC=CCC2C1=O (centres undefined)	-10.8%	-3.0	10.4%
COCCCn1c(SCC(=O)Nc2sc3c(c2C#N)CCCC3)nnc1-c1ccncc1	?	-8.3	20µM*
COc1cc(C)ccc1OCCOc1c(Cl)cc(Cl)cc1Cl	·	5.4	6.3%
O=C(CN1CCOCC1)N1CCCc2ccccc21	·	·	7.94µM*
O=C(NCc1ccco1)c1ccc(-c2ccc(Cl)cc2)o1	·	·	-11.3%
CCn1c(CNc2ccc(Cl)cc2)nnc1SCc1ccc(Cl)cc1	-9.6%	7.0	?
O=C(CCl)Nc1ccc(N2CCCCCC2)cc1	·	·	2.24µM*
CCOC(=O)c1c(-c2ccc(OCC)cc2)csc1NC(=O)CCN1C(=O)c2ccccc2C1=O	-16.2%	·	-14.3%
CC1=NN(c2ccc(C)c(C)c2)C(=O)C1C(c1cccc(O)c1)C1C(=O)N(c2ccc(C)c(C)c2)N=C1C (centres undefined)	10µM*	-1.4	0.708µM*
COc1ccccc1NC(=O)CN1CCN(CC(=O)Nc2ccc(OCc3ccccc3)cc2)CC1	-6.8%	7.8	?
CCn1c(SCC(=O)c2ccc(OC)cc2)nnc1C(C)NC(=O)c1ccc(OC)cc1 (centres undefined)	-16.5%	5.1	11.9µM*
Cc1ccc(-n2c(N)c(C(=O)N3CCOCC3)sc2=S)cc1	10µM*	-4.2	3.16µM*
Nc1nc(NCC2CCCO2)nc(NCC2CCCO2)c1[N+](=O)[O-] (centres undefined)	-5.4%	·	?
NCCS(=O)(=O)NC1CCCCC1	·	·	-1.1%
SMILES	HPGD block	IMPase inh	ALDH1A1 inh
CN(c1cccc(NC(=O)CN(c2cccc(Cl)c2)S(=O)(=O)c2ccccc2)c1)S(C)(=O)=O	·	-5.8	-2.5%
CCC(=O)N1CCN(c2c(Cl)cccc2[N+](=O)[O-])CC1	-10.3%	5.9	?
CCc1cc2c(SCC(=O)NC3CCS(=O)(=O)C3)ncnc2s1 (centres undefined)	·	·	8.4%
CCOC(=O)C1CCCCN1Cc1cc(OC)ccc1OC (centres undefined)	-5.4%	4.5	15.8µM*
Oc1ccc(CNc2ccccc2)c2cccnc12	-3.4%	-7.4	10µM*
CNc1cc(N2CCCC2)ccc1[N+](=O)[O-]	·	·	6.8%
O=C1c2ccccc2CN1CCSC(=S)N1CCOCC1	28.2µM*	·	?
COc1ccccc1N1CCN(C(c2ccc(N(C)C)cc2)c2nnnn2CCc2ccccc2)CC1 (centres undefined)	-22.3%	8.2	22.4µM*
Cc1nonc1NC(=O)c1ccc(Cl)c(S(=O)(=O)N2CCCCC2)c1	-1.2%	11.3	-8.9%
O=C(NC1CCCCC1)C(c1ccc(Cl)cc1)N(C(=O)c1ccccn1)c1cccnc1 (centres undefined)	·	·	8.5%
O=C(NCc1ccncc1)C(=O)NC1CC1	·	·	6.5%
Cc1cnc(C(=O)OCC(=O)c2csc(N3CCCCC3)n2)cn1	?	2.1	17.8µM*
COc1ccc(OC)c(-c2c(C#N)c(N)nc3c2c(=O)nc2sccn23)c1	·	·	-1.9%
Cc1ccc(C(=O)O)cc1-n1c(C)cc(C=O)c1C	·	·	2µM*
CNC(=O)[C@@]1(C)C=C[C@@H](Cc2ccccc2)N1C(C)=O	-14.3%	·	-6.0%
CCOC(=O)c1cccc(NC(=O)c2cccnc2)c1	-9.5%	-2.8	-0.7%
CC[C@@H]1CN2CCc3cc(OC)c(OC)cc3[C@H]2C[C@@H]1C[C@@H]1NCCc2cc(OC)c(OC)cc21	·	3.4	·
COC(=O)[C@H]1C[C@@H]1[C@H](NS(=O)(=O)c1ccccc1)c1ccccc1	0.3%	·	4.4%
